Screening data from PubChem.
MPTP block: blocks calcium-induced mitochondrial swelling; isolated mouse mitochondria, Ca2+ swelling absorbance, 30 min; AID 602449; inhibition, % at 10 µM; hit rate 1.4% among 360,000;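 active = inhibition of 50% or more, scaled per plate between neutral and stimulator controls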
Beta apoptosis: blocks beta cell apoptosis | INS-1E cytokine-induced death, ATP luminescence, 48 h; percent of positive-control rescue, neutral wells zero | protection from apoptosis, % (test concentration not listed) | hit rate 0.8% among 300,000;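 active = Every replicate reaches about 75%, or at least half do and their mean reaches it too, limit read from the data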;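 also: higher means more ATP so stronger rescue from cytokine killing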
Gli-Sufu antag: blocks Gli-Sufu signaling in a luciferase reporter; Sufu-KO-LIGHT fibroblasts, Gli luciferase reporter luminescence; hit rate 0.74% among 340,000; inhibition, % at 5 µM;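 active = inhibition above about 55%, limit read from the data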
NR3A LBD binder: modulators (binders) of human NR3A ligand-binding domain | NR3A LBD differential scanning fluorimetry, Tm shift; 0% = protein alone, 100% = glycine-bound protein | Tm shift relative to glycine control, % at 25 µM | hit rate 2.5% among 340,000;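 active = melting temperature shift of at least 10% of the positive control shift, at one fixed dose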
Mdm2 MdmX PPI: inhibitors of human Mdm2/MdmX interaction | O15151+Q00987 | SaOS-2 split-luciferase Mdm2/MdmX complementation, luminescence | inhibition, % at 8 µM | hit rate 3% among 330,000;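 active = inhibition of at least 50% at 8 µM in the primary screen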
CSC inhib: cancer stem cell inhibition | cancer stem cell-like cells viability, luminescence | inhibition, % at 7.5 µM | hit rate 1.1% among 300,000 | AID 2717; in the data active = inhibition above about 75%; tested in HMLE shEcad cells
Mdm2 MdmX conf: human Mdm2/MdmX binding inhibition, confirmed | shares compounds with Mdm2 MdmX PPI | hit rate 55% among 10,000 | luminescent assay | inhibition, % at 8 µM; in the data active = inhibition above about 40%
Full FLuc ctr: full-length luciferase inhibition in Mdm2/MdmX counter-screen; shares compounds with Mdm2 MdmX PPI; SaOS-2 full-length luciferase counterscreen, luminescence; inhibition, % at 8 µM; hit rate 77% among 6,200; AID 504607;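 active = mean inhibition at 8 µM reaching about 37%, which flags the compound as non-specific, limit read from the data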;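 also: p53-null SaOS-2 cells with luciferase driven by a doxycycline-inducible promoter; compound on cells about two nights before reading with doxycycline added after day one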
Numbers stand for hits; 0 = inactive; - = no result given. Hits are enriched below; roughly 6.6% of the tested compounds scored in any of these assays.

SMILES	MPTP block	Beta apoptosis	Gli-Sufu antag	NR3A LBD binder	Mdm2 MdmX PPI	CSC inhib	Mdm2 MdmX conf	Full FLuc ctr
O=C(NCC1CCCO1)c1ccc2c(=O)n(Cc3cccc(Br)c3)c(=S)[nH]c2c1 (stereo not given)	0	0	0	0	58.1	0	0	-
Cc1ccc(-n2c3nc(=O)[nH]c(=O)c-3cc3cc([N+](=O)[O-])ccc32)cc1	0	0	0	0	58	0	46	38
COc1ccc(S(=O)(=O)N2CCC(C(=O)N[C@@H](C)C(=O)NCc3cccnc3)CC2)cc1	0	-	-	-	-	-	-	-
COc1cccc(CN(C)C(=O)c2cc(-c3ccc(F)cc3)nc3ccccc23)c1	0	0	0	0	53	0	0	-
COc1ccc(C2CC(c3ccc(Cl)cc3)=NN2c2ccc(S(N)(=O)=O)cc2)cc1 (stereo not given)	0	-	0	37	87	-	0	-
COc1ccc(/C=C/C(=O)c2ccc([N+](=O)[O-])o2)cc1OC	-	112	0	0	96	78	93	57
CC(C)C(OC(=O)CN1C(=O)COc2ccccc21)C(=O)NC1CCCCC1 (stereo not given)	0	0	0	0	0	0	-	-
COCCn1c(=NC(=O)c2ccc(S(=O)(=O)N3CCOCC3)cc2)sc2cc(S(N)(=O)=O)ccc21	0	0	0	0	0	0	-	-
COc1ccc(NC(=O)C2=CC(c3cccs3)=NS(=O)(=O)N2C)cc1	0	0	0	0	55	-	0	-
Cc1cc(C(=O)CN2C(=O)c3ccccc3C2=O)c(C)n1Cc1cccs1	0	-	0	0	68	0	67	102
CC(=O)c1cc2c(cc1NC(=O)CCc1c(C)nc3ncnn3c1C)OCO2	0	0	0	0	0	-	-	-
Cc1nn2c(SCC(=O)c3cccs3)cc(C(C)(C)C)nc2c1-c1ccccc1	0	0	0	0	0	0	-	-
Cc1ccc(NC(=O)C2(S(=O)(=O)c3ccc(Cl)cc3)CC2)c(Br)c1	0	0	0	0	0	-	-	-
CN1CCN(C(=O)Nc2cccc3ccccc23)CC1	0	0	0	0	0	0	-	-
O=C1NN(c2ccccc2)C(=O)/C1=C\c1ccccc1	0	0	0	0	0	0	-	-
CCN(CC)c1ccc(N2C(=O)/C(=C/c3cccs3)SC2=S)cc1	0	0	0	0	52.2	0	0	-
COc1cccc(/C=C2\SC(=S)N(CCCC(=O)N3CCCCC3)C2=O)c1	0	0	0	0	88	0	62	0
CCc1ccn2cc(-c3ccc4c(c3)OCO4)nc2c1	0	0	0	0	62	78	53	92
CCOC(=O)c1ccc(NC(=O)CCOc2ccccc2)cc1	0	0	0	0	0	0	-	-
C[C@H](CO)N1C[C@H](C)[C@@H](CN(C)C(=O)Nc2ccc(C(F)(F)F)cc2)Oc2ccc(NC(=O)Nc3ccc(C(F)(F)F)cc3)cc2C1=O	0	0	0	10	65	-	0	-
O=C1CSC(=S)N1Cc1cccnc1	0	0	0	0	94.2	0	79.8	50.3
COCCN1Cc2cccc(C(=O)Nc3cccc(-c4nc5ccccc5[nH]4)c3)c2C1=O	0	0	0	0	55	0	51	90
COc1cccc(NC(=O)CSc2nc3c(sc4ccccc43)c(=O)n2CCCN2CCCC2)c1	0	0	0	0	89	0	0	-
COc1cc(C2C(C#N)=C(N)N(Nc3ccccc3)C3=C2C(=O)CC(C)(C)C3)ccc1OCc1cccc(F)c1 (stereo not given)	0	0	0	0	61	0	0	-
C/C=C/CSc1nc2c(c(=O)[nH]c(=O)n2C)n1CCC	0	0	0	0	0	0	-	-
COc1ccc(-c2sc3cc(OC)ccc3c2-c2ccc(OCCN3CCCCC3)cc2)cc1	0	-	-	-	-	-	-	-
COc1cccc(C(C(=O)NC2CCCC2)N(C(=O)c2csnn2)C2CC2)c1 (stereo not given)	0	0	0	0	0	0	-	-
